Results: PubChem BioAssay (Tox21)
Results filed as inconclusive are left out. Activity calls are given as the source filed them. Unless noted, calls come from the whole dose curve; as a rule, active = well fitted curve in the direction sought with a large enough effect in the repeat runs; inconclusive = weak or mixed curves; inactive = no such curve, though single readings can be large; an effect the other way counts as inactive or inconclusive.

Tests used:
[1] = qHTS assay to identify small molecule agonists of the peroxisome proliferator-activated receptor delta (PPARd) signaling pathway - cell viability counter screen (AID 743211); note: nearly all actives have a fitted effect of over 55% in size; note: potency is the fitted concentration of half-maximal effect
Outline: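 PPARd-bla HEK293H cells (3000/well) were pre-incubated 5 h at 37 C, then exposed to compound for 17 h at 37 C. After 2 h with LiveBLAzer substrate, CellTiter-Glo was added to the same wells; luminescence read after 30 min at room temperature.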

[2] = target: Peroxisome proliferator-activated receptor delta (Homo sapiens) (UniProt Q03181); experiment: qHTS assay to identify small molecule agonists of the peroxisome proliferator-activated receptor delta (PPARd) signaling pathway (AID 743212; calls by dose curve)
Outline: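 Quantitative high-throughput agonist screen in a HEK293H beta-lactamase reporter line under UAS control. Compounds in DMSO, at 37 C. Fluorescence read after 2 h with FRET substrate at room temperature.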

[3] = qHTS assay to identify small molecule antagonists of the peroxisome proliferator-activated receptor delta (PPARd) signaling pathway - cell viability counter screen (AID 743213); note: nearly all actives have a fitted effect of over 50% in size; note: potency is the fitted concentration of half-maximal effect
Outline: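 HEK293H PPARd UAS-bla cells, 5 h pre-incubation, compound + L165041 300 nM final, 17 h 37 C; B/G FRET substrate 2 h RT; then CellTiter-Glo 30 min RT, luminescence.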

[4] = target: Peroxisome proliferator-activated receptor delta (Homo sapiens) (UniProt Q03181); experiment: qHTS assay to identify small molecule antagonists of the peroxisome proliferator-activated receptor delta (PPARd) signaling pathway (AID 743215; active = well fitted inhibition curve with a large enough effect in the signal ratio in the repeat runs, not every such curve was filed as active; the % refers to the signal ratio;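 note: cells stimulated with agonist L165041 at 300 nM final during compound exposure; series mostly up to about 62 µM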)
Outline: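 Read-out is beta-lactamase FRET fluorescence, measured 2 h after substrate addition at room temperature. Beforehand, UAS-bla HEK293H cells carrying the PPARd reporter were exposed to compounds with L165041 at 300 nM final for 17 h at 37 C.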

[5] = target: Bile acid receptor (Homo sapiens) (UniProt Q96RI1); experiment: qHTS assay to identify small molecule antagonists of the farnesoid-X-receptor (FXR) signaling pathway (AID 743217; active = well fitted inhibition curve with a large enough effect in the signal ratio in the repeat runs, not every such curve was filed as active; the % refers to the signal ratio)
Outline: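 HEK 293T FXR-UAS-bla, 5000 cells/well; compound + CDCA 50 uM final; 16 h, 37 °C; B/G FRET substrate 2 h RT; fluorescence.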

[6] = qHTS assay to identify small molecule agonists of the farnesoid-X-receptor (FXR) signaling pathway - cell viability counter screen (AID 743218); note: nearly all actives have a fitted effect of over 45% in size; note: potency is the fitted concentration of half-maximal effect
Outline: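 HEK 293T FXR-bla cells; 5 h pre-incubation, 16 h compound exposure at 37 C; LiveBLAzer substrate 2 h RT, then CellTiter-Glo 30 min RT, luminescence.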

[7] = target: Bile acid receptor (Homo sapiens) (UniProt Q96RI1); experiment: qHTS assay to identify small molecule agonists of the farnesoid-X-receptor (FXR) signaling pathway (AID 743220; active = well fitted activation curve with a large enough effect in the signal ratio in the repeat runs, not every such curve was filed as active; the % refers to the signal ratio)
Outline: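 Beta-lactamase reporter under UAS control in GeneBLAzer FXR HEK 293T cells (5000/well) measured with LiveBLAzer FRET substrate after 2 h at room temperature. Compound exposure lasted 16 h at 37C.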

[8] = qHTS assay to identify small molecule antagonists of the farnesoid-X-receptor (FXR) signaling pathway - cell viability counter screen (AID 743221; active = well fitted cell-killing curve with a large enough effect in the repeat runs, not every such curve was filed as active; note: nearly all actives have a fitted effect of over 50% in size; note: potency is the fitted concentration of half-maximal effect)
Outline: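 GeneBLAzer FXR-UAS-bla HEK 293T cells, compound plus chenodeoxycholic acid (50 uM final), 16 h at 37 C. CellTiter-Glo added to the same wells after the beta-lactamase read; luminescence read after 30 min at room temperature as viability.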

[9] = target: Vitamin D3 receptor (Homo sapiens) (UniProt P11473); experiment: qHTS assay to identify small molecule agonists of the vitamin D receptor (VDR) signaling pathway (AID 743222; calls by dose curve)
Outline: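 VDR-bla cells, 2,000/well; 4 h preincubation 37C; cpd (DMSO) 16 h; LiveBLAzer B/G substrate 2 h RT; fluorescence intensity read.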

[10] = target: Vitamin D3 receptor (Homo sapiens) (UniProt P11473); experiment: qHTS assay to identify small molecule antagonists of the vitamin D receptor (VDR) signaling pathway (AID 743223; active = well fitted inhibition curve with a large enough effect in the signal ratio in the repeat runs, not every such curve was filed as active; the % refers to the signal ratio; note: potency is the fitted concentration of half-maximal effect)
Outline: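 VDR-bla cells were treated with compound plus 3 nM final 1alpha,25-dihydroxyvitamin D3 for 16 h at 37C. Beta-lactamase reporter read by B/G FRET substrate fluorescence after 2 h at room temperature. qHTS format.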

[11] = qHTS assay to identify small molecule agonists of the vitamin D receptor (VDR) signaling pathway - cell viability counter screen (AID 743224); note: nearly all actives have a fitted effect of over 50% in size; note: potency is the fitted concentration of half-maximal effect
Outline: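 Luminescence from CellTiter-Glo, read after 30 min at room temperature, reports viability of VDR-bla cells treated with compounds for 16 h at 37C in the wells used for the beta-lactamase FRET read.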

[12] = qHTS assay to identify small molecule antagonists of the vitamin D receptor (VDR) signaling pathway - cell viability counter screen (AID 743225); note: nearly all actives have a fitted effect of over 50% in size
Outline: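 VDR-UAS-bla HEK 293T cells were plated and incubated 4 h at 37C, then dosed with compound plus 3 nM (final) 1-alpha,25-dihydroxyvitamin D3 for 16 h. After the 2 h beta-lactamase read, viability in the same wells was read as CellTiter-Glo luminescence after 30 min at room temperature.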

[13] = qHTS assay to identify small molecule agonists of the endoplasmic reticulum stress response signaling pathway - cell viability counter screen (AID 1159517; calls by dose curve)
Outline: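 Counter-screen wells were identical to the reporter wells. Cells were plated at 1,500 per well and dosed for 5 hr, then read for luminescence 30 min after CellTiter-Glo addition.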

[14] = qHTS assay to identify small molecule antagonists of the retinoid-related orphan receptor gamma (ROR-gamma) signaling pathway - cell viability counter screen (AID 1159520); note: nearly all actives have a fitted effect of over 50% in size
Outline: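 Tet-on ROR gamma CHO cells were given compounds for 2 hr, then doxycycline hyclate at 1 uM final, and incubated 16 hr at 37 C. Viability was measured as ATP content by CellTiter-Glo luminescence.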

[15] = target: Nuclear receptor ROR-gamma (Homo sapiens) (UniProt P51449); experiment: qHTS assay to identify small molecule antagonists of the retinoid-related orphan receptor gamma (ROR-gamma) signaling pathway (AID 1159521; note: nearly all actives have a fitted effect of over 50% in size; note: potency is the fitted concentration of half-maximal effect)
Outline: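 Tet-on ROR-gamma CHO cells with ROR response element-luciferase reporter; compounds added 2 hr before 1 uM doxycycline induction, then 16 hr at 37 C. Antagonism scored as decreased ONE-Glo luminescence.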

[16] = qHTS assay to identify small molecule agonists of the AP-1 signaling pathway - cell viability counter screen (AID 1159525; calls by dose curve; note: nearly all actives have a fitted effect of over 55% in size)
Outline: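 AP-1-bla ME-180 cells in Opti-MEM with 0.5% dialyzed FBS, compound exposure 5 h at 37 C in 15-point titration. Viability read in the same wells as ATP content by CellTiter-Glo luminescence, normalised to tetra-n-octylammonium bromide and DMSO controls.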

[17] = qHTS assay to identify small molecule agonists of the AP-1 signaling pathway (AID 1159526; calls by dose curve)
[18] = qHTS assay to identify small molecule agonists of the endoplasmic reticulum stress response signaling pathway (AID 1159516; active = well fitted activation curve with a large enough effect in the signal ratio in the repeat runs, not every such curve was filed as active; the % refers to the signal ratio)
Outline: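 Read-out is beta-lactamase cleavage of a FRET substrate (405 nm excitation; 460 and 530 nm emissions) in ESRE-bla HeLa cells after a 5 hr compound exposure at 37 C. Substrate incubation ran 2 hr at room temperature.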

[19] = target: Retinoic acid receptor RXR-alpha (Homo sapiens) (UniProt P19793); experiment: qHTS assay to identify small molecule agonists of the RXR signaling pathway (AID 1159527; calls by dose curve; note: nearly all actives have a fitted effect of over 35% in size; note: potency is the fitted concentration of half-maximal effect)
Outline: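 GeneBLAzer RXR-alpha-UAS-bla HEK 293T cells in 2% charcoal-stripped FBS medium were exposed to compounds for 16 hr at 37 C in agonist mode. Beta-lactamase reporter read as 460/530 nm FRET ratio after 2 hr substrate loading.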

Measured: Potency

Chain of Bile acid receptor (Homo sapiens) (Q96RI1 whole entry, looked up): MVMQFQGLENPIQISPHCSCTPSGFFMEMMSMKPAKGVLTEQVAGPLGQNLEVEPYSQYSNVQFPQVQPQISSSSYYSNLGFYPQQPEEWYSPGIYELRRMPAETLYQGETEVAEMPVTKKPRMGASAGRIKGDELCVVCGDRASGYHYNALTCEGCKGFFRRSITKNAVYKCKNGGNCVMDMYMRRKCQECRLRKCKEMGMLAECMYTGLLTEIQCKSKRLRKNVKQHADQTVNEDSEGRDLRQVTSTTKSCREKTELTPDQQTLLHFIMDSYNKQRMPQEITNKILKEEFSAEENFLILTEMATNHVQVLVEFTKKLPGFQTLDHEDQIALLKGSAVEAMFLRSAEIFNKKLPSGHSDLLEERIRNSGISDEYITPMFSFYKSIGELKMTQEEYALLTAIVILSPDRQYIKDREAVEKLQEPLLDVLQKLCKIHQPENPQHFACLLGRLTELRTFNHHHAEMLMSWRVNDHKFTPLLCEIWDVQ
Chain of Vitamin D3 receptor (Homo sapiens) (P11473 whole entry, looked up): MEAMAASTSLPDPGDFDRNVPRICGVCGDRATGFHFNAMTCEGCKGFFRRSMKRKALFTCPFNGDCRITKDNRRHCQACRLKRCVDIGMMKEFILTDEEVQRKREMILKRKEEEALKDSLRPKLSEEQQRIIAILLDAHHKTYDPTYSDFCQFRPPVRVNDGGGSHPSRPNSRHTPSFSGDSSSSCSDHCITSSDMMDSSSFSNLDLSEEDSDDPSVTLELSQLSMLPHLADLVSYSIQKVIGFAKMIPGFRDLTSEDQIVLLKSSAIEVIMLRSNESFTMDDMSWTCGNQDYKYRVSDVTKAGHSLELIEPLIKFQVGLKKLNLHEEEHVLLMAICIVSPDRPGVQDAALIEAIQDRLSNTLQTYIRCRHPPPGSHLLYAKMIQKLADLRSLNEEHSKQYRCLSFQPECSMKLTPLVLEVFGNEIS
Chain of Retinoic acid receptor RXR-alpha (Homo sapiens) (P19793 whole entry, looked up): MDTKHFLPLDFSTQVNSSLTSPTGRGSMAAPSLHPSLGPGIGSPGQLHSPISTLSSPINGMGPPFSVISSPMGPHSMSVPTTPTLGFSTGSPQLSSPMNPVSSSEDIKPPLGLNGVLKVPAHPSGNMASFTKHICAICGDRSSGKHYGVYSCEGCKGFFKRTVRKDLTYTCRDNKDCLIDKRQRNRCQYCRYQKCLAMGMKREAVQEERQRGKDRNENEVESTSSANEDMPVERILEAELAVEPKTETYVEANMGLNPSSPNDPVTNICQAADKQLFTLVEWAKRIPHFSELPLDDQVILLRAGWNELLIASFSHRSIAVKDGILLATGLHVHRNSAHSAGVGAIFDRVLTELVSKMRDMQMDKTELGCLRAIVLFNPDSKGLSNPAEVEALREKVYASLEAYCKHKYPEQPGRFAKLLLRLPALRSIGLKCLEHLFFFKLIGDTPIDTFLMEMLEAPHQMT
Chain of Peroxisome proliferator-activated receptor delta (Homo sapiens) (Q03181 whole entry, looked up): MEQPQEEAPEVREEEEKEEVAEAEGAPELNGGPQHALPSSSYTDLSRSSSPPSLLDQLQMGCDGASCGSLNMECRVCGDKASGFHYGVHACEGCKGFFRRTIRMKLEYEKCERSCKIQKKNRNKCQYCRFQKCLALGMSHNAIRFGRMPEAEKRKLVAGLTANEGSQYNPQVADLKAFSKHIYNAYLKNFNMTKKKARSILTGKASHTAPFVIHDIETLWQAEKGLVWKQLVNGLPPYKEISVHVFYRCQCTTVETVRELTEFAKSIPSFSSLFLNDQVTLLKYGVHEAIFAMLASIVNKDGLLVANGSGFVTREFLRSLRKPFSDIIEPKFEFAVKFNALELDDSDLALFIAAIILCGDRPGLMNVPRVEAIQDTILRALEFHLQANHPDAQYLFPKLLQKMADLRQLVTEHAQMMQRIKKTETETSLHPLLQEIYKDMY

CCCCOC(=O)CC
not listed: [18] | [19]
inactive: all other assays above

CCOC(=O)Cn1cccc1-c1nc(-c2ccc(OC)cc2)c(-c2ccc(OC)cc2)s1
not listed: [2] | [4] | [5] | [6] | [7] | [9] | [18] | [19]
inactive: all other assays above

COC(=O)c1ccccc1C
not listed: [9] | [10] | [13]
inactive: all other assays above

Cc1ccc(N/N=c2\c(=O)cc/c(=N\Nc3ccc(S(=O)(=O)O)cc3)c2=O)c(C)c1
not listed: [2] | [4] | [7] | [9] | [10] | [13] | [18]
inactive: all other assays above

CCCNCCC
not listed: [6] | [10] | [18]
inactive: all other assays above

CN1CCCCC1CCN1c2ccccc2Sc2ccc(S(C)=O)cc21 (stereo not drawn)
inactive: [4] | [6] | [8] | [11] | [12] | [13] | [16] | [19]
active: [15] 29.8 µM

CN(C)Cc1cc(C(C)(C)C)c(O)c(C(C)(C)C)c1
active: [19] 11 µM
inactive: [2] | [3] | [9] | [10] | [11] | [14] | [15] | [16] | [17]

Oc1c(I)cc(Cl)c2cccnc12
active: [10] 8.69 µM | [11] 5.49 µM
inactive: [8] | [9] | [12] | [18]

CCc1ccc(Br)cc1
not listed: [6] | [7] | [13] | [18]
inactive: all other assays above

CCC(C)n1ncn(-c2ccc(N3CCN(c4ccc(OC[C@H]5CO[C@](Cn6cncn6)(c6ccc(Cl)cc6Cl)O5)cc4)CC3)cc2)c1=O (stereo partly drawn)
inactive: [2] | [4] | [8] | [9] | [10] | [11] | [12] | [13] | [16] | [17]
active: [3] 2.11 µM

O=C1CCCCCCCCCCCCCCCO1
not listed: [3] | [6] | [9] | [10] | [11] | [14] | [18]
inactive: all other assays above

ClCCl
inactive: [1] | [4] | [8] | [9] | [12] | [14] | [16] | [17] | [19]

CCC(CC)(CC(=O)Nc1cccc(/C=C/c2nc(C3CCC3)cs2)c1)C(=O)O
not listed: [2] | [6] | [9] | [10] | [13] | [19]
inactive: all other assays above

CC1(C)CCC[C@]2(C)[C@H]3CC(=O)O[C@]3(C)CC[C@@H]12
not listed: [2] | [5] | [9] | [10] | [14] | [16] | [17] | [19]
inactive: all other assays above

CCCCCC/C=C\CCCCCCCC(=O)O
not listed: [2] | [12] | [13] | [16] | [17] | [19]
inactive: all other assays above

CN(C)CCN1CCN(c2cccc(Cl)c2)C1=O
not listed: [2] | [5] | [7] | [11] | [13] | [14] | [15] | [18]
inactive: all other assays above

CCCC(=O)OC(C)(C)Cc1ccccc1
inactive: [1] | [9] | [11] | [18] | [16] | [17] | [19]

COc1ccc2cc1Oc1ccc(cc1)C[C@H]1c3c(cc4c(c3Oc3cc5c(cc3OC)CCN(C)[C@@H]5C2)OCO4)CCN1C
inactive: [7] | [9] | [18] | [13] | [16]
active: [1] 29.8 µM | [3] 13.3 µM | [6] 18.8 µM | [8] 29.8 µM
